Inconclusive results are not listed. Calls of active or inactive are those of the source. Unless noted, calls follow the shape of the dose curve; as a rule, active = well fitted curve in the direction sought with a large enough effect; inconclusive = small, poorly fitted or top-dose-only effect, or another doubt; inactive = no such curve, though single readings can be large; an effect the other way counts as inactive or inconclusive.
Key:
[1] = Cell Viability - BJ (AID 421; calls by dose curve;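 also: potency is read from the fitted curve at half-maximal effect; cells exposed to compound for 40 hours at 37 °C before readout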); settings: BJ fibroblast viability, qHTS
Outline: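 Luminescent ATP signal (CellTiter-Glo, 20 min at room temperature) served as the read-out of viable BJ cells after 40 hours of compound treatment. Responses were scaled between DMSO and 100 uM tamoxifen, and AC50 values were obtained by Hill modeling.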

[2] = Cell Viability - Hek293 (AID 427;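 active = compounds whose dose-response curve shows a full or clear partial loss of cell viability, called from curve shape rather than a numeric limit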;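 also: potency is read from the fitted curve at half-maximal effect; cells exposed to compound for 40 hours at 37 °C before reading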); settings: qHTS
Outline: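 Luminescent ATP read-out (CellTiter-Glo, 20 min RT) after 40 hr compound exposure at 37 °C in complete medium. Signal normalized to DMSO (basal) and 100 uM tamoxifen (100% inhibition); concentration-response fitted with the standard Hill equation to give AC50.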

[3] = Cell Viability - HepG2 (AID 433; calls by dose curve;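 also: potency is read from the fitted curve at half-maximal effect; potency for ATP loss meaning cytotoxicity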); settings: qHTS
Outline: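 HepG2 cells, 1500 per well, treated 40 hr at 37 °C in complete medium; viability from intracellular ATP by CellTiter-Glo luminescence. Normalized to DMSO and 100 uM tamoxifen; AC50 from Hill fit of qHTS concentration-response.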

[4] = Cell Viability - MRC5 (AID 434; calls by dose curve;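 also: potency is read from the fitted curve at half-maximal effect; potency reflects cytotoxicity seen as loss of intracellular ATP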); settings: MRC5 lung fibroblast viability, qHTS
Outline: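 Decrease in intracellular ATP, quantified by luciferase light output, reflects compound toxicity toward MRC5 cells exposed for 40 hr in complete culture medium. Concentration-response curves, scaled between DMSO and 100 uM tamoxifen, gave AC50 values.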

[5] = Cell Viability - SK-N-SH (AID 435; calls by dose curve; also: potency is read from the fitted curve at half-maximal effect); settings: SK-N-SH neuroblastoma cell viability qHTS
Outline: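 SK-N-SH neuroblastoma cells (1500/well) treated 40 h at 37 °C in complete medium; viability read as cellular ATP by CellTiter-Glo luminescence. Normalized to DMSO and 100 uM tamoxifen; AC50 from Hill fits of qHTS concentration-response.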

[6] = target: Mitogen-activated protein kinase 10 (Mus musculus) (UniProt Q61831); experiment: JNK3 AlphaScreen Assay (AID 530; active = well fitted curve in either direction with a large enough effect, not every such curve was filed as active;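 also: kinase came from lysate of stimulated human HepG2 cells; signal reports phosphorylation of biotinylated GST-cJun 1-79 at Ser73 with 10 µM ATP; % is scaled to controls: 0 for no effect and ±100 for the full control effect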)
Outline: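 Biotinylated GST-cJun(1-79) served as substrate for JNK3 in HepG2 lysates stimulated with IL-1beta and TNF-alpha. ATP was 10 uM final, pH 7.6. Ser73 phosphorylation was quantified by AlphaScreen (680 nm excitation).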

[7] = Cell Viability - N2a (AID 540); settings: N2a mouse neuroblastoma cell viability; at 92.2 µM (top of the series);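 also: plate controls were DMSO alone for no effect and tamoxifen control for full effect; nearly all actives have a fitted effect of over 45% in size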
Outline: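 N2a mouse neuroblastoma, 1500 cells/well, 5 hr settle; compound 40 hr, 37 °C; CellTiter-Glo 20 min RT; luminescence; Hill-fit AC50.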

[8] = Cell Viability - HUV-EC-C (AID 542); also: % is scaled to controls: 0 for no effect and ±100 for the full control effect; nearly all actives have a fitted effect of over 35% in size
Outline: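 Luminescent ATP read-out (CellTiter-Glo, 20 min room temperature) after 40 hr compound treatment of HUV-EC-C cells at 37 °C. Concentration-response data fitted with the standard Hill equation to give AC50; tamoxifen and doxorubicin served as positive controls.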

[9] = Cell Viability - H-4-II-E (AID 543); also: % is scaled to controls: 0 for no effect and ±100 for the full control effect; nearly all actives have a fitted effect of over 35% in size
Outline: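 qHTS, rat hepatoma H-4-II-E, 1500 cells/well; 40 hr compound exposure, 37 °C; CellTiter-Glo ATP luminescence after 20 min RT; AC50 by standard Hill fit.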

[10] = Cell Viability - SH-SY5Y (AID 544); settings: SH-SY5Y neuroblastoma cell viability; viability change, negative = cytotoxic: at 92.2 µM (top of the series); also: nearly all actives have a fitted effect of over 55% in size
Outline: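 SH-SY5Y, 1500 cells/well, 5 hr pre-incubation 37 °C; cpd 40 hr 37 °C; CellTiter-Glo 20 min RT; luminescence (ATP) read. qHTS concentration-response, Hill fit → AC50. Tamoxifen, doxorubicin as positive controls.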

[11] = Cell Viability - Renal Proximal Tubule (AID 545); settings: renal proximal tubule cells viability; at 91.7 µM (top of the series), primary cells of rat origin unless noted; also: nearly all actives have a fitted effect of over 40% in size
Outline: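 Rat renal proximal tubule primary cells, 1000/well, exposed to compounds for 40 hr at 37 °C in complete medium; cellular ATP read by CellTiter-Glo luminescence. AC50 from concentration-response fitted with standard Hill equation.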

[12] = Cellular Toxicity (caspase-3) HepG2 (AID 654);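 also: cells exposed to compound for 16 hours before reading; 0% = DMSO alone and 100% = caspase signal from 100 µM tamoxifen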
Outline: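 Luminescent Caspase-Glo 3/7 readout after 16 hr compound exposure of human hepatocellular carcinoma HepG2 cells at 37 °C; qHTS concentration-response, normalized DMSO = 0%, 100 uM tamoxifen = 100%; AC50 by standard Hill equation.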

[13] = Cellular Toxicity (caspase-3) Jurkat (AID 655); settings: Jurkat caspase-3 activation, luminescence, DMSO = 0%, tamoxifen = 100%; at 92.2 µM (top of the series);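 also: cells exposed to compound for 16 h at 37 °C before reading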
Outline: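 Jurkat cells (5000/well) in complete medium exposed 16 h at 37 C; caspase-3/7 activity read by Caspase-Glo luminescence after 20 min at room temperature. Normalized to DMSO and 100 uM tamoxifen; AC50 from Hill fits.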

[14] = Cellular Toxicity (caspase-3) HUV-EC-C (AID 656)
Outline: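 HUV-EC-C cells (1000/well) in complete medium, compound-treated 16 h at 37 °C; caspase-3/7 activity read by Caspase-Glo 3/7 luminescence. Normalized to DMSO (basal) and 100 uM tamoxifen (100%); AC50 from Hill-equation concentration-response fits.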

[15] = Cellular Toxicity (caspase-3) SHSY5Y (AID 657)
Outline: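 SH-SY5Y human neuroblastoma cells, 1500/well, exposed to compound for 16 hours at 37 °C in complete medium. Caspase-3/7 activity read by Caspase-Glo luminescence after 1 hr at room temperature, normalized to DMSO and 10 uM staurosporine; AC50 from Hill fit.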

[16] = Cellular Toxicity (caspase-3) BJ (AID 658)
Outline: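 Plated BJ cells (1000/well) rested 5 hr, received compound for 16 hr at 37 °C, then Caspase-Glo 3/7 reagent for 1 hr at room temperature before luminescence reading.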

[17] = Cellular Toxicity (caspase-3) MRC-5 (AID 659)
Outline: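 Apoptosis readout in MRC-5 cells: luciferase light generated after caspase 3/7 cleaves a peptide-aminoluciferin substrate, measured post 16 hr compound incubation at 37 °C.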

[18] = Cellular Toxicity (caspase-3) Mesangial (AID 660);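 also: cells exposed to compound for 16 h before the caspase read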
Outline: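 Luminescent Caspase-Glo 3/7 readout (aminoluciferin substrate cleavage, 20 min RT) after 16 h compound exposure at 37 °C of normal human mesangial cells. Signal increase normalized between DMSO basal and 100 uM tamoxifen; Hill-equation AC50.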

[19] = Cellular Toxicity (caspase-3) SK-N-SH (AID 661)
Outline: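 Luminescent Caspase-Glo 3/7 read-out after 16 hr compound exposure of SK-N-SH neuroblastoma cells at 37 °C. Signal increase normalized to DMSO (basal) and 10 uM staurosporine (100%); AC50 from Hill equation fits of qHTS concentration-response data.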

[20] = Cellular Toxicity (caspase-3) H-4-II-E (AID 663);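 also: cells exposed to compound for 16 hr before readout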
Outline: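 Caspase 3/7 activation measured in H-4-II-E cells in complete culture medium after 16 hr treatment at 37 °C, using luciferase-coupled substrate readout; AC50 values come from Hill-equation fits of normalized concentration-response data.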

[21] = Cellular Toxicity (caspase-3) Hek293 (AID 664);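 also: cells exposed to compound for 16 h at 37 °C before readout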
Outline: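 Luminescent Caspase-Glo 3/7 readout (aminoluciferin release) in HEK293 cells after 16 h compound treatment, 37 °C. Normalization: DMSO = basal, 100 uM tamoxifen = 100% stimulation. Concentration-response fitted with standard Hill equation for AC50.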

[22] = Cellular Toxicity (caspase-3) N2a (AID 665); settings: N2a cells, luminescence, normalized: DMSO 0%, 10 µM staurosporine 100%; at 92.2 µM (top of the series);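 also: compound exposure lasted 16 h at 37 °C before readout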
Outline: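 Luminescent Caspase-Glo 3/7 readout in N2a mouse neuroblastoma cells after 16 h compound exposure at 37 °C. Signal scaled to DMSO (basal) and 10 uM staurosporine (100%). Concentration-response fitted with Hill equation for AC50.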

[23] = Cellular Toxicity (caspase-3) NIH 3T3 (AID 666);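 also: 0% = DMSO basal and 100% = 100 µM tamoxifen stimulation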
Outline: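 NIH 3T3, 1000 cells/well, 5 hr settle then 16 hr compound at 37°C; Caspase-Glo 3/7, 20 min RT, luminescence. DMSO = basal, 100 uM tamoxifen = 100%. Hill-equation AC50, qHTS.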

COC1=CC(=O)OC(CCc2ccccc2)C1 (stereo not drawn)
inactive: Potency [1] > 92 µM | Potency [2] > 92 µM | Potency [3] > 92 µM | Potency [4] > 92 µM | Potency [5] > 92 µM | outcome [6] | activity change, negative = cytotoxicity [7] -9.01% | Potency [8] | Potency [9] | Potency [10] | activity change, negative = cytotoxicity [11] -1.23% | outcome [12] | caspase-3 activation [13] 0.972% | outcome [14] | outcome [15] | outcome [16] | outcome [17] | outcome [18] | outcome [19] | outcome [20] | outcome [21] | caspase-3 activation [22] -5.42% | outcome [23]

Reference: PubChem BioAssay (NCATS)
